Values joined by “and” are separate entries in the source; they are usually repeats but may differ in a detail not shown here. Identical values can stand only once. Compounds without any hit were thinned out: in the full panel of roughly 79,000, 15% have a hit. Active and inactive are the calls of the source. Cut-off read from the data, not from the text of the source: active = growth inhibition above about 70%; inactive = the rest.

One test in a line: NCI Yeast Anticancer Drug Screen. Data for the mec2-1 strain (AID 157). The conditions noted are these: S. cerevisiae mec2-1 strain, at 3.7 µM, active compounds read high. Put shortly: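 mec2-1 yeast strain, carrying an alteration in DNA damage repair or cell cycle control, was exposed to compounds; growth inhibition was measured relative to vehicle-treated controls.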
As for `CSc1nnc(SC)nn1`, the growth inhibition is 1% (inactive).

Consider `COc1cc(/C=C2\CCC/C(=C\c3ccc(O)c(OC)c3)C2=O)ccc1O`, for which the growth inhibition is 0% (inactive).

As for `CN(C)CCNC(=O)c1cccc2cc([N+](=O)[O-])ccc12`, the growth inhibition was 8% (inactive).

Turning to `CCC(C)(C)c1ccc(Oc2cccc(C(=O)O)c2)cc1`, the growth inhibition is 2% (inactive).

For `CCCCCCSc1ncnc2[nH]ncc12`, the growth inhibition was -2% (inactive).

As for `CC(=O)Nc1ccc(/C=C/[N+](=O)[O-])cc1`, the growth inhibition is -2% (inactive).

With `CCOC(=O)c1[nH]n(-c2ccccc2)c(=O)c1C=NC(=S)C(N)=S`, the growth inhibition is 5% (inactive).

With `CCCC(O)C1CC(C(C)C)CCC1C` (stereo unspecified), the growth inhibition is 3% (inactive).

With `O=[n+]1c2ccccc2n([O-])c2cc(Br)ccc21`, the growth inhibition was 52% (inactive).

With `CN(C)CCNC(=O)c1cccc2c1Oc1c(cccc1[N+](=O)[O-])O2`, the growth inhibition was -23% (inactive).

As to `Nc1ncc(-c2ccc(Br)cc2)s1`, the growth inhibition was -1% (inactive).

As to `Cc1cc2cc3cc(C)c(N)cc3nc2cc1N`, the growth inhibition is -5% (inactive).

`CC12C(=O)OC(=O)C(c3ccccc31)c1ccccc12`: the growth inhibition was -6% (inactive).

As to `c1ccc2c(OCC3CO3)cccc2c1` (stereo unspecified), the growth inhibition is 4% (inactive).

Turning to `CCOC(=N)c1ccc(O)c(OC)c1`, the growth inhibition was 2% (inactive).

`Nc1cc(N)c(N=Nc2cccc3c(S(=O)(=O)O)cccc23)cc1N=Nc1cc([N+](=O)[O-])ccc1O`: the growth inhibition is -11% (inactive).

In the case of `COC(=O)Oc1cc(Cl)c(Cl)cc1Cl`, the growth inhibition was 4% (inactive).

Turning to `O=C(O)C1CC(c2ccccc2)=NN1c1ccccc1` (stereo unspecified), the growth inhibition is -53% (inactive).

For the compound `COc1cc([C@@H]2c3cc4c(cc3[C@@H](Nc3ccc(NC(=O)c5cc([N+](=O)[O-])cn5C)cc3)[C@H]3COC(=O)[C@H]23)OCO4)cc(OC)c1O`, the growth inhibition is 6% (inactive).

Consider `O=C(O)c1ccccc1/C=N/N=C1c2ccccc2-c2ccccc21`, for which the growth inhibition is -1% (inactive).

`O=C1CC(=O)c2ccccc21`: the growth inhibition is 2% (inactive).

For `Nc1ncnc2c1ncn2C1OC(CO)CC1O` (stereo unspecified), the growth inhibition is -8% (inactive).

Still in this test, the particulars now being: S. cerevisiae mec2-1 strain, at 5.0 µM (retest, dose inferred, filed as 0.5), active compounds read high.
`CS(=O)(=O)SCc1ccc([N+](=O)[O-])cc1`: the growth inhibition was -25% (inactive).

In the case of `Cc1csc(=S)n1OC(=O)NC1CCCCC1`, the growth inhibition was -3% (inactive).

As to `CCOc1ccc(NC(=O)C2=C(C)NC(C)=C(C(=O)Nc3ccc(OCC)cc3)C2c2cccc([N+](=O)[O-])c2)cc1`, the growth inhibition was 0% (inactive).

Turning to `CC(C)(C)N=C(NO)c1ccccc1`, the growth inhibition is -2% (inactive).

Turning to `CCCCC/C(=C(\C#N)C(=O)OCC)c1ccccc1`, the growth inhibition was -5% (inactive).

Take `O=C(NCCCl)Sc1ccc(Cl)cc1`: the growth inhibition is -52% (inactive).

On to `O=C1Nc2ccc(Br)cc2C1=Nc1ccc2c(c1)OCO2`, for which the growth inhibition was 41% (inactive).

As for `CCC(C)OC(=O)Nc1ccc(C)c(NC(=O)OC(C)CC)c1` (stereo unspecified), the growth inhibition was -11% (inactive).

Regarding `O=C(O)c1cc2ccc(Cl)cc2c(O)c1C1=CCCCC1`, the growth inhibition was -1% (inactive).

As for `CN(C)Cc1cc(N=Nc2ccc(Cl)cc2)ccc1OC(=O)c1ccccc1`, the growth inhibition was -2% (inactive).

As for `CN1CCN(C(=O)/C=C/C(=O)c2ccccc2)CC1`, the growth inhibition is -3% (inactive).

Regarding `CCCC/C=C/C(C)(C(=O)OCC)C(=O)OCC`, the growth inhibition is 3% (inactive).

As for `Cc1nc(-c2cc3cc([N+](=O)[O-])ccc3oc2=O)cs1`, the growth inhibition is 18% (inactive).

Regarding `Cc1nc2ccccc2nc1NNc1ccccc1`, the growth inhibition is -7% (inactive).

Regarding `CN(C)[C@@H]1C(=O)C(C(N)=O)=C(O)[C@@]2(O)C(=O)C3=C(O)c4c(O)cccc4C[C@H]3C[C@@H]12`, the growth inhibition was 87% (active).

For `COc1ccc(NC(=O)CC2SC(=Nc3ccccc3C)NC2=O)c([N+](=O)[O-])c1` (stereo unspecified), the growth inhibition is -17% (inactive).

Regarding `COc1cc(O)c2c(c1O)C(=O)c1cc(C)ncc1C2=O`, the growth inhibition is 8% (inactive).

Regarding `CSc1nnc(SC)nn1`, the growth inhibition is 57% (inactive).

Turning to `COc1cc(/C=C2\CCC/C(=C\c3ccc(O)c(OC)c3)C2=O)ccc1O`, the growth inhibition was 4% (inactive).

Regarding `CN(C)CCNC(=O)c1cccc2cc([N+](=O)[O-])ccc12`, the growth inhibition was 11% (inactive).

For the compound `CCC(C)(C)c1ccc(Oc2cccc(C(=O)O)c2)cc1`, the growth inhibition is 19% (inactive).

Turning to `CCCCCCSc1ncnc2[nH]ncc12`, the growth inhibition was 0% (inactive).

With `CC(=O)Nc1ccc(/C=C/[N+](=O)[O-])cc1`, the growth inhibition is -42% (inactive).

Take `CCOC(=O)c1[nH]n(-c2ccccc2)c(=O)c1C=NC(=S)C(N)=S`: the growth inhibition is -22% (inactive).

Consider `CCCC(O)C1CC(C(C)C)CCC1C` (stereo unspecified), for which the growth inhibition is 0% (inactive).

`O=[n+]1c2ccccc2n([O-])c2cc(Br)ccc21`: the growth inhibition was 85% (active).

Take `CN(C)CCNC(=O)c1cccc2c1Oc1c(cccc1[N+](=O)[O-])O2`: the growth inhibition was -7% (inactive).

As to `Nc1ncc(-c2ccc(Br)cc2)s1`, the growth inhibition was 53% (inactive).

`Cc1cc2cc3cc(C)c(N)cc3nc2cc1N`: the growth inhibition is 78% (active).

`CC12C(=O)OC(=O)C(c3ccccc31)c1ccccc12`: the growth inhibition is 47% (inactive).

On to `c1ccc2c(OCC3CO3)cccc2c1` (stereo unspecified), for which the growth inhibition was 6% (inactive).

Regarding `CCOC(=N)c1ccc(O)c(OC)c1`, the growth inhibition is -42% (inactive).

Consider `Nc1cc(N)c(N=Nc2cccc3c(S(=O)(=O)O)cccc23)cc1N=Nc1cc([N+](=O)[O-])ccc1O`, for which the growth inhibition is 64% (inactive).

Turning to `COC(=O)Oc1cc(Cl)c(Cl)cc1Cl`, the growth inhibition was -4% (inactive).

Consider `O=C(O)C1CC(c2ccccc2)=NN1c1ccccc1` (stereo unspecified), for which the growth inhibition is 27% (inactive).

Take `COc1cc([C@@H]2c3cc4c(cc3[C@@H](Nc3ccc(NC(=O)c5cc([N+](=O)[O-])cn5C)cc3)[C@H]3COC(=O)[C@H]23)OCO4)cc(OC)c1O`: the growth inhibition was 38% (inactive) and 52% (inactive).

Consider `O=C(O)c1ccccc1/C=N/N=C1c2ccccc2-c2ccccc21`, for which the growth inhibition is 2% (inactive).

Regarding `O=C1CC(=O)c2ccccc21`, the growth inhibition is 1% (inactive).

With `Nc1ncnc2c1ncn2C1OC(CO)CC1O` (stereo unspecified), the growth inhibition is 63% (inactive) and 17% (inactive).

The record behind these values is PubChem BioAssay (NCI).
